Compound activity (PubChem)
Abs 340nm: compounds absorbing at 340 nm. compound absorbance at 340 nm, fold over control. fold change at 10 µM. 65,000 tested, under 10 active;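 active = at 10 µM dose, initial 340 nm absorbance at least 2 fold that of control wells; inactive = change under 2 fold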;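 note: initial absorbance extrapolated from kinetic A340 decline of NADH oxidation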
Spn DPM-DC inh: blocks S. pneumoniae diphosphomevalonate decarboxylase; AID 556; purified DPM-DC, PK/LDH coupled NADH fluorescence; calls only at 10 µM; 0.49% of 65,000 active;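 active = the 320 compounds with the highest percent inhibition in the single-dose primary screen, excluding strongly autofluorescent ones, cut at about 32% in these data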;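 note: kinetic rate of NADH fluorescence loss reporting ADP formed by the decarboxylase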
Spn PMK inh: blocks S. pneumoniae phosphomevalonate kinase; 0.49% of 65,000 active; purified PMK, PK/LDH-coupled NADH absorbance 340 nm; AID 539; inhibition, % at 10 µM;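 active = top-ranked compounds by inhibition in the single 10 µM screen, taking a fixed number of the strongest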
Autofluor 339: intrinsic fluorescence of library compounds, ex339/em460 – biochemical, MLSMR library, data from DPM-DC assay, artefact control, profiling panel. compound autofluorescence, ex339/em460 nm, NADH buffer; stronger effect = higher value; 1 = no-compound wells, NADH background. 5.5% of 65,000 active. fluorescence fold increase at 10 µM. AID 709;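 active = at 10 µM, mean starting fluorescence two-fold or more over control wells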;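 note: signal is the first read of a kinetic run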
MK inhibit: S. pneumoniae mevalonate kinase inhibition | purified MK, PK/LDH-coupled NADH absorbance 340 nm | inhibition, % at 10 µM | 0.48% of 65,000 active;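 active = ranked among the strongest by inhibition in the single 10 µM screen, a fixed top-ranked set picked for dose follow-up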
NADH enzymes: blocks coupling enzymes of NAD/NADH assays; coupled PK/LDH NADH assays, four targets; IC50, µM (top dose mostly 10 µM); 0.02% of 65,000 active; AID 774;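 active = single-dose screening hits from any of four coupled enzyme assays that gave an IC50 when retested across doses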;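 note: the DPM-DC format reads NADH fluorescence rather than 340 nm absorbance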
Large screens that a line does not name were inactive; [ ] = dose if it differs, or a comment. Rows were chosen to be rich in hits. Some 6.8% of all compounds tested hit in one or more screens of this group.

CCOC(=O)c1c(NC(=O)c2nn(CC)cc2Br)sc2c1CCCCC2	Autofluor 339 3.6 (not shown: Spn DPM-DC inh)
CC(C)C(NS(=O)(=O)c1ccc2c(c1)OCCO2)C(=O)NCCc1ccccn1 (stereo not given)	none
COc1cccc(C(=O)N2CCSC2=S)c1	none
CCOC(=O)c1[nH]c2cc3c(cc2c1NC(=O)CN1CCC2(CC1)OCCO2)OCO3	Autofluor 339 2.27 (not shown: Spn DPM-DC inh)
O=C(COC(=O)c1cccs1)NC1CCCCC1	none
CCOc1ccccc1-n1c(SCC(=O)Nc2ccc(CC)cc2)nc2n[nH]c(C)c2c1=N	Spn PMK inh 25.0, Autofluor 339 4.92 (not shown: Spn DPM-DC inh)
Brc1cccc(-c2nnc(SCc3ccon3)n2-c2ccccc2)c1	none
O=C(NCc1ccc2c(c1)OCO2)c1cc2n(n1)C(C(F)(F)F)CC(c1ccc3c(c1)OCO3)N2 (stereo not given)	Spn PMK inh 25
c1cncc(C(c2nnnn2C2CCCC2)N2CCCC2)c1 (stereo not given)	Spn PMK inh 25
Cc1c(O)c(CN2CCCCC2)cc2c3c(c(=O)oc12)CCC3	Autofluor 339 2.48 (not shown: Spn DPM-DC inh)
Cc1cc(NCCOCCO)n2ncc(-c3ccc(Cl)cc3)c2n1	Autofluor 339 2.56
Cc1cccn2c(=O)c3cc(C(=O)N4CCN(c5ccccc5)CC4)n(C)c3nc12	Autofluor 339 5 (not shown: Spn DPM-DC inh)
CCOc1ccc2[nH]c(=O)c(C(c3nnnn3C3CCCCC3)N3CCN(C)CC3)cc2c1 (stereo not given)	Autofluor 339 4.44 (not shown: Spn DPM-DC inh)
O=c1oc2c3c4c(cc2c2c1CCC2)OCCN4CCC3	Autofluor 339 2.2 (not shown: Spn DPM-DC inh)
CCS(=O)(=O)NCC(c1cccnc1)N1CCN(c2ccccc2F)CC1 (stereo not given)	none
CCn1c(=O)c(C)nn2c3ccccc3nc12	none
CCCc1cc(=O)[nH]c(SCC(=O)N(C)C2CCS(=O)(=O)C2)n1 (stereo not given)	none
CCOC(=O)C1CCN(c2ncnc3c2[nH]c2cccc(OC)c23)CC1	Autofluor 339 3.7 (not shown: Spn DPM-DC inh)
CC1(C)CC(=NO)CC(C)(C)N1	none
CCCN1CCN(C(c2cc3cc4c(cc3[nH]c2=O)OCO4)c2nnnn2C(C)(C)C)CC1 (stereo not given)	Autofluor 339 3.89 (not shown: Spn DPM-DC inh)
Cc1cc(=O)oc2c(CN(C)Cc3ccccc3)c(O)ccc12	Autofluor 339 3.6 (not shown: Spn DPM-DC inh)
COc1ccc(-n2cnnc2SCC(=O)c2ccc(S(=O)(=O)N3CCOCC3)cc2)cc1	none
Cc1ccc2cc(C(c3nnnn3CC3CCCO3)N3CCc4ccccc4C3)c(=O)[nH]c2c1 (stereo not given)	none
Cc1ccc(OCc2nc(C#N)c(NCc3ccco3)o2)cc1	none
O=C(c1ccccc1)c1nnc(-c2ccccc2F)o1	none
O=C(Nn1cnc2ccccc2c1=O)C1CCCCC1	none
COc1ccc(C2C(C#N)=C(N)N3C(=C2C#N)Sc2ccccc23)cc1 (stereo not given)	none
O=c1[nH]c(N2CCc3ccccc3C2)nc2c1CCCC2	none
COc1cc(OC)cc(-c2nnc(Nc3nc4c(F)cccc4s3)o2)c1	Autofluor 339 3.4 (not shown: Spn DPM-DC inh)
c1ccc2[nH]c(SCc3ccc(-c4nnco4)cc3)nc2c1	none
C/C(Cl)=C/Cn1c(=O)c2c(nc(Br)n2Cc2ccccc2)n(C)c1=O	none
c1csc(-c2nc3ccccc3[nH]2)c1	Autofluor 339 3.6 (not shown: Spn DPM-DC inh)
CCOC(=O)c1ccccc1NC1OC(=O)c2ccccc21 (stereo not given)	Autofluor 339 3.6 (not shown: Spn DPM-DC inh)
O=C(c1ccco1)N1CCN(c2ncnc3c2[nH]c2ccccc23)CC1	none
NC(=O)c1c(C(F)(F)F)cc(-c2ccccc2)nc1NCCO	Autofluor 339 3.74 (not shown: Spn DPM-DC inh)
CCOC(=O)C1CCCN(Cc2ccc(O)c(OC)c2)C1 (stereo not given)	none
CCOC(=O)N1CCC(NC(=O)c2cc3c(-c4ccccc4F)nn(C)c3s2)CC1	Autofluor 339 2
Nc1cc(N)nc(SCC(=O)NCC2CCCO2)n1 (stereo not given)	none
COc1cc2c(cc1OC)C(c1ccc3c(c1)OCO3)C1=C(CC(C)(C)CC1=O)N2 (stereo not given)	Autofluor 339 4.9 (not shown: Spn DPM-DC inh)
Cc1ccc(S(=O)(=O)Nc2cc(C)nn2-c2ccccc2)cc1	none
O=C(c1ccc(CSCc2ccccc2F)o1)N1CCN(c2ccc(N3CCOCC3)nn2)CC1	Autofluor 339 2.4 (not shown: Spn DPM-DC inh)
O=C(Cc1ccc(F)cc1)Nc1c2c(nn1-c1cccc(Cl)c1)CS(=O)C2 (stereo not given)	none
C=C(C)CSc1nc(N)cc(=O)[nH]1	none
COc1ccc(C(=O)NCCn2ccc3ccccc32)cc1	none
COC(=O)Cn1c(=NC(=O)CSCC(=O)NC2CCCCC2)sc2cc(OC)ccc21	Autofluor 339 2.1 (not shown: Spn DPM-DC inh)
CC1(C)Cc2nc3sc4c(N(CCO)CCO)ncnc4c3cc2CO1	Autofluor 339 2.3 (not shown: Spn DPM-DC inh)
Nc1c(C(=O)NCC2CCCO2)c2nc3ccccc3nc2n1-c1ccccc1 (stereo not given)	Autofluor 339 4.9 (not shown: Spn DPM-DC inh)
CCOC(=O)N1CCC(N2Cc3cccc(C(=O)NCc4ccccn4)c3C2=O)CC1	none
O=c1[nH]c2cc(Cl)cc(Cl)c2[nH]c1=O	Autofluor 339 2.5
COc1ccc2c(=O)c3c(=O)n(Cc4ccco4)c(C4CCCCC4)nc3oc2c1	none
c1ccc(-n2nnnc2SCc2cn3ccccc3n2)cc1	none
Cc1cc(N2CCN(C)CC2)nc2ccc(NC(=O)CCC(=O)NCCC3=CCCCC3)cc12	Autofluor 339 3.8
O=c1c2ccccc2nc2c3ccccc3ncn12	Autofluor 339 2.27 (not shown: Spn DPM-DC inh)
O=c1cc(-c2ccc3c(c2)OCO3)oc2ccccc12	Autofluor 339 3.6 (not shown: Spn DPM-DC inh)
CCn1cc(C(=O)NCc2ccco2)c(=O)c2cc(F)c(N3CCN(C(=O)c4ccco4)CC3)cc21	Spn DPM-DC inh active[fluoresces], Autofluor 339 2.4
Cc1ccnc2c(N3C(=O)C4C5C=CC(C5)C4C3=O)cccc12 (stereo not given)	none
COCCCN(C(=O)Nc1ccccc1)C(C)c1ccncc1 (stereo not given)	none
COc1ccccc1N1C(=O)N(C(C)=O)C2C1Nc1ccccc1N2C (stereo not given)	none
Cc1cc(NC(=O)c2cc(-c3cccs3)nc3ccccc23)no1	Autofluor 339 2 (not shown: Spn DPM-DC inh)
CCC(C)(C)n1nnnc1CN(Cc1cc2cc(OC)c(OC)cc2[nH]c1=O)C1CCCC1	none
CCc1c(C)c2ccc(OCC(=O)OC(C)C)c(C)c2oc1=O	Autofluor 339 3.6 (not shown: Spn DPM-DC inh)
Cc1ccc(CNC(=O)c2cc3c(=O)n4ccccc4nc3n(CC3CCCO3)c2=N)cc1 (stereo not given)	Autofluor 339 2.4 (not shown: Spn DPM-DC inh)
Cc1cc(C(F)F)n2ncc(C(=O)NCc3ccccc3C(F)(F)F)c2n1	none
O=C(Cc1coc(-c2ccc(F)cc2)n1)N1CCOCC1	Spn PMK inh 32
CC1CCCCN1C(=O)CSc1nnc(-c2ccc(Cl)s2)o1 (stereo not given)	none
CCOC(=O)c1sc2nc(N3CCOCC3)c3c(c2c1N)CCN(C)C3	Autofluor 339 3.74 (not shown: Spn DPM-DC inh)
O=C(O)C1=C(C(=O)Nc2ccc(F)c(Cl)c2)CCCC1	Spn PMK inh 25.0
Cn1nc(CC(=O)Nc2ccc3c(c2)CCC3)c2ccccc2c1=O	none
c1ccc2[nH]c(-c3ccnc4ccccc34)nc2c1	Autofluor 339 2.1 (not shown: Spn DPM-DC inh)
CCOC(=O)c1ccccc1NCN1C(=O)CSC1=O	Spn PMK inh 29, Autofluor 339 2.2 (not shown: Spn DPM-DC inh)
COc1cccc(C2NC(=O)NC(O)(C(F)(F)F)C2C(=O)c2cccnc2)c1OC (stereo not given)	none
